GLP-1R agonist – GLP-1 receptor (human) agonism; P43220; HEK293 GLP-1R CRE-luciferase, luminescence, 4-6 h; cells express a hypersensitive GLP-1R form; Potency, µM (titrated, usually from 45.6 µM), hits mostly activators; AID 624172; actives 0.007% (n = 380,000)
Target sequence (P43220 whole entry, looked up): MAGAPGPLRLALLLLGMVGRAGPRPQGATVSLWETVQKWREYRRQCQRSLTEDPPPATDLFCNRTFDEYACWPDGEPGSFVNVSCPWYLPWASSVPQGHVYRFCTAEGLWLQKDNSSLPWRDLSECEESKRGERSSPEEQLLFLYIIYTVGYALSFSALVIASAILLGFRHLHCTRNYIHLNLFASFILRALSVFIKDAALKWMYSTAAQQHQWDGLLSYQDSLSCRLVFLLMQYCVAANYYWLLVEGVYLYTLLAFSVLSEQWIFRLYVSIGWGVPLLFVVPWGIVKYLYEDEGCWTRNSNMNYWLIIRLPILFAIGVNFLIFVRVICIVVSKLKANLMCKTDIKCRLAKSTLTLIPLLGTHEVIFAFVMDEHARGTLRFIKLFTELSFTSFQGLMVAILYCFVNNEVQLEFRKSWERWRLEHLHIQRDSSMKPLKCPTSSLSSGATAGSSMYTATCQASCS
PTHR1 ag – agonists of human PTHR1 parathyroid hormone receptor; Q03431; HEK293 GP2 PTHR1 cells, GloSensor cAMP luminescence, 1 h; Potency, µM (top dose mostly 115 µM), usual class: activators; actives 0.075% (n = 410,000); also: nearly all actives have a fitted effect of over 55% in size
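HEK-293-derived GP2 cells expressing PTHR1 and a GloSensor cAMP reporter, 3,000/well, plated overnight, given luciferin plus IBMX (each 0.5 mM as added) for 1 h at 37 °C, then compound for 1 h at 37 °C. Luminescence was read after 15 min at room temperature.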
GLP1R cytotox – cytotoxic in the GLP-1 receptor inverse agonist counter-screen; Potency, µM (top dose mostly 38.3 µM), hits mostly inhibitors; actives 0.13% (n = 410,000); HEK293 cAMP-luciferase reporter cells, luminescence, 24 h;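 also: loss of luciferase light is scored as toxicity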
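Seeding density was 200 cells/uL; after overnight-length (12 h) culture, 23 nL compounds went on for 24 h at 37 °C. Readout used a luciferase detection reagent, luminescence taken after 12 min at room temperature.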
GLP-1R inv ag – acts as inverse agonist at human GLP-1 receptor. HEK293 GLP-1R CRE-luciferase, luminescence, 24 h; GLP-1R form is constitutively active. Potency, µM (titrated, usually from 38.3 µM), hits mostly inhibitors. actives 1.6% (n = 410,000). AID 624417; also: nearly all actives have a fitted effect of over 55% in size
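Seeding at 200 cells/uL, 12 h culture, 24 hr compound treatment, then luciferase reagent and a luminescence read; cells are HEK293 stably expressing a constitutively active GLP-1R plus cAMP-responsive luciferase.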
Each line names hits and unclear results; the compound was inactive in the other large screens. Hits are enriched below; roughly 1.7% of the tested compounds scored in any of these assays. Calls follow the shape of the dose curve; as a rule, active = well fitted curve in the direction sought with a large enough effect; inconclusive = small, poorly fitted or top-dose-only effect, or another doubt; inactive = no such curve, though single readings can be large; an effect the other way counts as inactive or inconclusive.

COCCn1nnnc1C(c1cc2cc(C)ccc2[nH]c1=O)N1CCN(C2CCCCC2)CC1 (centres undefined)	GLP1R cytotox 11µM
CN1CCN(NC(=O)c2cn(-c3ccccc3)nc2-c2cccc(Br)c2)CC1	GLP1R cytotox inconclusive, GLP-1R inv ag 3.2µM
CCN(CC)CCNC(=O)c1ccc(NC(=O)COc2ccc3c(c2)CCC3)cc1	GLP-1R inv ag 4.5µM
COc1ccccc1-c1oc2ccccc2c1C#CC(C)(C)O	GLP-1R inv ag 10µM
CCCC(=NC(C)CC)C1=C(O)CC(c2ccccc2)CC1=O (centres undefined)	GLP-1R inv ag 10µM
COc1ccc(-c2cc(C(=O)Nc3c(Cl)cccc3Cl)no2)cc1OC	none (no result: GLP-1R agonist)
Cc1ccc(-c2c3c(=O)n(C)c(=O)n(C)c3c3n2-c2ccccc2NC3c2ccc(C)cc2O)cc1 (centres undefined)	GLP-1R inv ag 10µM (no result: GLP-1R agonist)
Cc1cccc(COC[C@H](Cc2ccccc2)N2CCN(C(=O)c3ccc(C(F)(F)F)cc3)CCC2=O)c1	GLP-1R inv ag inconclusive
Cc1ccc(CNCc2c(C(=O)O)n(Cc3ccc(C)cc3)c3cc(C)ccc23)cc1	GLP1R cytotox inconclusive, GLP-1R inv ag inconclusive
O=S(=O)(c1ccc2nc(Nc3ccc(Br)cc3F)ccc2c1)N1CCCCC1	none (no result: GLP-1R agonist)
CCOC(=O)c1nc2sc3c(c2c(=O)n1C(C)C(=O)OCC)CCCC3 (centres undefined)	GLP-1R inv ag 1.3µM
N=C1N(c2ccccc2)C(=S)C(=Nc2ccccc2)N1c1ccccc1	GLP-1R inv ag 13µM
COc1ccccc1NC(=O)c1c(Nc2ccccc2C)sc(C(=O)Nc2cccc(Cl)c2)c1N	GLP1R cytotox inconclusive, GLP-1R inv ag 4.5µM
CCCC(=O)OC/C(O)=C(\C#N)c1nc2ccccc2[nH]1	GLP1R cytotox 10µM, GLP-1R inv ag inconclusive
CCC(Oc1ccccc1)C(=O)Nc1cc(-c2ccccc2OC)nn1-c1ccccc1 (centres undefined)	GLP-1R inv ag 4.47µM (no result: GLP-1R agonist)
O=C(Cn1c(=O)n(-c2ccc(Cl)cc2)c(=O)c2sc3ccccc3c21)NC1CCCCC1	none
Cc1ccccc1CNC(=O)c1cc2cccc3c2n1CC(C)S3 (centres undefined)	GLP-1R inv ag 10µM (no result: GLP-1R agonist)
Cc1cc(C)cc(NC(=O)C(OC(=O)c2cccs2)c2ccccc2)c1 (centres undefined)	GLP-1R inv ag 10µM
Cc1cccc(CN2CCC(C(=O)Nc3cccc(-c4cccc(F)c4)c3)CC2)n1	GLP1R cytotox inconclusive, GLP-1R inv ag 10µM
COc1cc(OC)c(NC(=O)N2CCSc3ccccc32)cc1Cl	none (no result: GLP-1R agonist)
O=C(/C=C/c1cccc2ccccc12)c1ccncc1	GLP1R cytotox inconclusive, GLP-1R inv ag 8.9µM
C(=C\c1ccccc1)/CSc1nnc(-c2ccncc2)n1Cc1ccco1	none
CSc1ccc(CCNC(=O)CN2C(=O)COc3ccc(S(=O)(=O)N4CCCCCC4)cc32)cc1	GLP1R cytotox inconclusive, GLP-1R inv ag inconclusive
COc1ccc(N2CCN(S(=O)(=O)CCNC(=O)Cc3ccc(-c4ccccc4)cc3)CC2)cc1	PTHR1 ag 28µM (no result: GLP-1R agonist)
CC(C)(C)c1ccc(C(=O)Nc2nnc(SCC(=O)NCC3CCCO3)s2)cc1 (centres undefined)	GLP-1R inv ag inconclusive
CCOC(=O)C1(CCOC)CCN(Cc2cccc(OCc3ccccc3)c2)CC1	GLP-1R inv ag inconclusive
O=C(NCc1ccc(F)cc1)C(Cc1ccccc1)n1cccc1 (centres undefined)	GLP-1R inv ag 11µM
Cc1nn(-c2c(Cl)cc(Cl)cc2Cl)c(=O)c2ccccc12	GLP-1R inv ag 8.9µM
Cc1ccc(Cc2c(-c3ccc(Cl)cc3)nc3ccc(Cl)cn23)cc1	GLP-1R inv ag inconclusive
COc1cccc(CNC(=O)C(Cc2ccccc2)n2cccc2)c1 (centres undefined)	GLP-1R inv ag inconclusive
CC(C)(C)c1ccc(C(=O)NCC(c2cccnc2)N2CCc3ccccc3C2)cc1 (centres undefined)	GLP-1R inv ag inconclusive (no result: GLP-1R agonist)
CCOc1ccc(OCCOCCN2CCc3ccccc3C2)cc1	none
O=C(Cc1ccccc1)Nc1ccccc1N1CCCC1	GLP-1R inv ag inconclusive
CC(C)(C)Cc1c(-c2ccc(F)cc2)nc2ccc(Cl)cn12	GLP1R cytotox inconclusive, GLP-1R inv ag 5.6µM
Oc1ccccc1/C=N/NC(=S)NC1CC2CC1C1C=CCC21 (centres undefined)	GLP1R cytotox 4.5µM, GLP-1R inv ag inconclusive
COc1ccccc1CNS(=O)(=O)c1ccc2c(c1)NC(=O)C(C)C(=O)N2 (centres undefined)	none (no result: GLP-1R agonist)
COc1ccc(CCC(=O)N2CCc3c([nH]c4ccccc34)C2c2ccc(F)cc2)cc1 (centres undefined)	GLP-1R inv ag 10µM (no result: GLP-1R agonist)
O=C(CN1C2CCCC1CC(NC(=O)C1CCCCC1)C2)Nc1ccccc1C(F)(F)F (centres undefined)	GLP-1R inv ag inconclusive
CCn1cc(C(=O)NCCCOC(C)C)c(=O)c2cc(S(=O)(=O)N3CCc4ccccc4C3)ccc21	none (no result: GLP-1R agonist)
C=CCc1cc(OC)ccc1OCCOCCN1CCc2ccccc2C1	GLP-1R inv ag 10µM
COc1ccc(-c2ccc(NC(=O)c3ccco3)cc2)nn1	GLP-1R inv ag 7.08µM
CCOc1ccc(C2c3[nH]c4ccccc4c3CCN2C(=O)Cc2cccc(OCC)c2OCC)cc1 (centres undefined)	GLP-1R inv ag 6.3µM (no result: GLP-1R agonist)
c1ccc(-c2cc3nc(NCC4CC4)nc(NCC4CCCCC4)c3s2)cc1	GLP1R cytotox inconclusive, GLP-1R inv ag 2µM
COc1ccc(-c2ccc(CCC(=O)O)n2CC(=O)Nc2cccc(C(F)(F)F)c2)cc1	PTHR1 ag inconclusive, GLP-1R inv ag inconclusive (no result: GLP-1R agonist)
Cc1cccc(C)c1OCC(=O)N/N=C/c1cccnc1	GLP1R cytotox 13µM
COc1ccc(/C=N/Nc2nc(Nc3ccccc3)nc(N3CCCC3)n2)cc1[N+](=O)[O-]	GLP1R cytotox inconclusive
CC(=O)[O][Al][O]C(C)=O	none (no result: PTHR1 ag, GLP1R cytotox, GLP-1R inv ag)
Cc1ccc(-n2ncc3c(N4CCCCCC4)ncnc32)cc1Cl	GLP-1R inv ag inconclusive (no result: GLP-1R agonist)
CCOc1cccc(/C=N/NC(=S)Nc2cc(S(=O)(=O)N3CCOCC3)ccc2N2CCOCC2)c1O	GLP-1R inv ag 5µM
CCn1c(CNC(=O)c2ccc(OC)cc2)nnc1SCC(=O)Nc1ccc(F)cc1	none
Cc1ccc(S(=O)(=O)NC(C)C(c2cccs2)N2CCN(C)CC2)cc1 (centres undefined)	GLP-1R inv ag inconclusive
COC(=O)c1c(NC(=O)CSc2nnnn2-c2ccccc2)sc2c1CCC(C(C)(C)C)C2 (centres undefined)	GLP-1R inv ag 5.62µM
CCOC(=O)c1c(C)c(C)n(Cc2cccc(OC)c2OC)c1C	GLP-1R inv ag inconclusive
C/C=C/c1ccc(OCC(O)CNCCc2ccc(OC)cc2)c(OC)c1 (centres undefined)	GLP1R cytotox inconclusive, GLP-1R inv ag inconclusive
O=C(CSc1nnc(Cn2nnc3ccccc32)o1)N(Cc1ccc(F)cc1)c1ccccc1	GLP-1R inv ag 11µM
CCOc1ccc(C(=O)N2CCC(c3nc4ccccc4o3)CC2)cc1	none (no result: GLP-1R agonist)
COc1ccc(Cl)cc1NC(=O)Cn1nc(C(F)(F)F)c2c1CCCC2	GLP-1R inv ag 13µM
CC1(C)CC(=O)c2cc(C(=O)NCc3ccco3)c(=O)n(-c3ccccc3)c2C1	none
CC(/C=N/NC(=O)Cn1nccc1C)=C\c1ccc(C(C)C)cc1	GLP-1R inv ag 11µM
CCCCN(C(=O)C1CCC(CNS(=O)(=O)c2cccc3nsnc23)CC1)c1ccccc1 (centres undefined)	GLP-1R inv ag inconclusive (no result: GLP-1R agonist)

Assay outcomes: PubChem BioAssay, National Center for Advancing Translational Sciences (NCATS)
